Compound activity from PubChem.
Phagocytosis inh = macrophage phagocytosis inhibition | J774A.1 macrophage IgG-bead phagocytosis, imaging | inhibition, % at 5 µM | hit rate 0.07% among 110,000 | AID 1029;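 active = inhibition above the mean of the plate negative controls plus 5 SD, cut at about 13% in these data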;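 also: phagocytic index as fraction of beads internalized from green versus red external bead signal; plate controls were DMSO negative control for no effect and cytochalasin-D positive control for full effect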
IL1B NFkB pot = enhances IL-1B driven NFkB nuclear translocation; HUVEC IL-1B NFkB p65 nuclear translocation imaging; activation, % at 2 µM; hit rate 0.3% among 94,000;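 active = activation above 40%, about the mean plus 3 SD, also judged a hit on visual image review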;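 also: percent activation is computed from the nuclear over cytoplasmic p65 intensity ratio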
IL1B cytotox = HUVEC cytotoxicity counter-screen, IL-1B stimulated. HUVEC cell count loss, Hoechst imaging. cell count reduction, % at 2 µM. hit rate 0.41% among 94,000;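 active = cell count reduction more than 3 SD above the screen-wide mean, cut at about 70% in these data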;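 also: normalized per plate to untreated control cells as the no-loss baseline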
TNFa cytotox = toxic to HUVEC cells under TNF alpha stimulation | cell count reduction, % at 2 µM | hit rate 0.17% among 93,000 | HUVEC TNFalpha-stimulated, Hoechst cell count, imaging;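 active = cell count reduction exceeding the screen mean by over 5 SD, scaled to untreated wells per plate, cut at about 78% in these data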;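 also: cells counted after 24 h of TNF alpha exposure following the 1 h pretreatment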
IL1B NFkB inh = blocks IL-1B driven NFkB nuclear translocation in HUVEC cells. AID 796. inhibition, % at 2 µM. HUVEC IL-1B NFkB p65 nuclear translocation imaging. hit rate 0.43% among 94,000;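 active = inhibition above about 30% together with a positive call from visual inspection of the well image, limit read from the data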;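 also: nuclear over cytoplasmic p65 intensity ratio measured by imaging; 0% = IL-1B stimulated DMSO wells and 100% = unstimulated DMSO wells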
Starred values were filed as active, the others as inactive; . = no result given. Sampled rows, rich in hits. Any-hit rate of the full collection: about 0.93%.

SMILES	Phagocytosis inh	IL1B NFkB pot	IL1B cytotox	TNFa cytotox	IL1B NFkB inh
COc1cc(OC)cc(C(=O)NN2CCCCC2)c1	-1.0	-55.8	-4.2	-11.2	55.8*
COc1ccccc1OCC(=O)NCC1CCCCC1	-0.7	-95.7	93.5*	3.1	95.7*
CCOC(=O)Cc1csc(NC(=S)NC(=O)c2ccccc2C)n1	.	-50.0	-30.9	2.2	50.0*
Cc1cc(C)cc(N(C(=O)c2sc(C)nc2C)C(C(=O)NCc2ccco2)c2ccccc2)c1 (stereo not given)	0.1	3.0	-7.8	12.7	-3.0
CCCCCCCCCCCCOC1OC(CO)C(O)C(O)C1NC(C)=O (stereo not given)	-6.6	.	.	.	.
CC1(C)Cc2ccccc2C(N/N=C/c2ccc(Cl)cc2)=N1	-6.4	.	.	.	.
O=C(NC1CCCCC1)C(c1cc2c(cc1[N+](=O)[O-])OCO2)N1CCCCC1 (stereo not given)	-1.0	.	.	.	.
Cc1nn(-c2ccccc2)c(C)c1NC(=O)COc1ccc(Br)cc1Cl	-7.9	.	.	.	.
CC(C)c1cc(NCC2CCCO2)n2c(nc3ccccc32)c1C#N (stereo not given)	1.7	17.9	-38.6	-3.0	-17.9
FC(F)(F)c1cc(-c2ccc3c(c2)OCO3)nc(NCc2ccco2)n1	-0.5	-2.1	21.4	78.5*	2.1
COc1cccc(OC)c1NC(=O)CN1CCC(NC(=O)c2cccc(F)c2)CC1	.	-1.7	2.9	92.2*	1.7
CCOc1cc(S(=O)(=O)N2CCCCCC2)ccc1F	-0.7	1.3	16.0	9.6	-1.3
Cc1cccc(N(C(=O)c2sc(C)nc2C)C(C(=O)NCc2ccco2)c2ccccc2)c1 (stereo not given)	-0.5	47.4*	2.3	-7.1	-47.4
COc1cc(/C=N/NC(=O)C2c3ccccc3Oc3ccccc32)ccc1O	.	9.5	11.7	2.8	-9.5
COc1ccc(C2=NOC(C(=O)NCCCN3CCOCC3)C2)cc1 (stereo not given)	1.4	46.8*	5.3	12.0	-46.8
CC(C)CCNC(=S)Nc1ccc(Br)cc1	4.2	.	.	.	.
CC1(C)Cc2nc3sc4c(=O)n(Cc5ccccc5)cnc4c3cc2CS1	2.1	.	.	.	.
Cc1c(Cl)c(-c2n[nH]c(=S)n2-c2ccc(F)cc2)nn1C	1.3	-35.8	4.2	-15.7	35.8*
COC(=O)C(NC(C)=O)(Nc1nc2c(C)cc(C)cc2s1)C(F)(F)F (stereo not given)	-0.2	5.4	-23.8	-12.6	-5.4
Cc1cccc(NC(=O)c2cc(NC(=O)c3ccccc3)ccc2N2CCCCC2)c1	0.1	6.5	-5.8	2.3	-6.5
CCCCNC(=O)CCn1c(=O)c2ccccc2n(Cc2ccc(Cl)cc2)c1=O	-10.3	.	.	.	.
Cc1ccc(C(C)C)c(OCCNS(C)(=O)=O)c1	2.0	-10.2	84.2*	-2.8	10.2
COc1ccc(C2C(C(C)=O)=C(C)N=c3s/c(=C\c4ccco4)c(=O)n32)c(OC)c1 (stereo not given)	2.1	-10.3	-13.1	0.8	10.3
Cc1cc2c3c(c1C)C1(C(=O)N3C(C)(C)CC2C)C(C#N)=C(N)Oc2cc(O)ccc21 (stereo not given)	-1.2	2.3	-1.1	-10.6	-2.3
CCNS(=O)(=O)c1ccc2c(c1)NCC2	-4.8	.	.	.	.
SMILES	Phagocytosis inh	IL1B NFkB pot	IL1B cytotox	TNFa cytotox	IL1B NFkB inh
Cc1ccc(S(=O)(=O)N2CCOCC2)cc1NC(=O)Cn1ccsc1=N	-1.1	40.3*	-3.5	-6.4	-40.3
Cc1cccc(/C=C2\CS/C(=C\c3cccc(C)c3)C2=O)c1	-0.5	-54.3	-9.5	-13.2	54.3*
O=C(Nc1ccc(F)cc1F)c1ccc(COc2c(F)c(F)cc(F)c2F)o1	-1.1	43.4*	88.7*	-9.6	-43.4
O=c1[nH]c2ccc(Cl)cc2c(-c2ccccc2)c1CN1CCOCC1	.	112.9*	-2.8	-5.2	-112.9
CC1CN(C(=O)c2scc3c2OCCO3)CC(C)O1 (stereo not given)	.	-80.3	93.2*	18.5	80.3*
Cc1cc(C)cc(OCC(=O)Nc2ccc(F)cc2)c1	-3.2	-3.6	84.5*	-8.0	3.6
Cc1cc(Cl)cc(Br)c1OCCNCC(C)O (stereo not given)	174.1*	-8.0	-41.6	-33.0	8.0
O=c1cnnc(NCc2ccccc2)[nH]1	0.4	4.6	-10.5	-8.1	-4.6
CN(C)S(=O)(=O)N(CC(=O)Nc1ccccc1F)c1ccccc1	.	5.7	78.8*	-3.7	-5.7
CCOC(=O)Cn1c(=O)oc2cc(S(=O)(=O)N3CCN(C(=O)c4ccco4)CC3)ccc21	-2.9	.	.	.	.
CCOc1cc(N2CCOCC2)c(OCC)cc1NC(=O)COC(=O)c1ccccc1C	-2.1	.	.	.	.
C/C(=N/OCO/N=C(\C)c1ccc(F)cc1F)c1ccc(F)cc1F	-7.0	.	.	.	.
COc1ccccc1CO/N=C/NC(=O)c1c(OC)ccnc1Oc1ccc(F)cc1	-1.3	-1.1	-24.7	-30.1	1.1
Cc1nc2c(n1O)CCC/C2=N\O	1.0	48.7*	7.9	-29.5	-48.7
C=CCc1ccc(OCCCCN2CC(C)OC(C)C2)c(OC)c1 (stereo not given)	.	-12.7	-2.5	-6.5	12.7
CCOC(=O)N1CCN(C(=O)c2cccc(NC(=O)c3ccco3)c2)CC1	-2.6	-1.4	-32.7	-20.2	1.4
Cc1noc(C)c1S(=O)(=O)N1CCC2(CC1)OCCO2	.	19.1	-27.4	94.7*	-19.1
COc1ccccc1NC(=O)CSc1nnc(CNC(=O)COc2ccc(Cl)cc2)o1	-1.5	40.3*	-25.9	-21.9	-40.3
O=C(COC(=O)c1cccc2c1C(=O)c1ccccc1C2=O)NC1CCCCC1	-7.8	.	.	.	.
COc1ccc(-c2nc3c(n2O)CCC/C3=N\O)cc1	-1.8	-10.1	-27.1	-24.4	10.1
O=C(CSc1nnc(CNc2ccc(F)cc2)n1Cc1ccco1)N1CCCC1	0.3	.	.	.	.
CCN(CC)C(=O)CSc1nnc(-c2ccccc2)n1-c1ccccc1	-0.6	-37.9	-42.3	-34.6	37.9*
CCOC(=O)CN1C(=O)C(Sc2n[nH]c(-c3ccccc3)n2)CCc2ccccc21 (stereo not given)	-0.6	-1.4	1.7	-2.1	1.4
CCC1C(=O)Nc2nc(-c3ccccc3)c(-c3ccccc3)n2N=C1C (stereo not given)	-0.6	119.9*	13.2	3.5	-119.9
CCN(c1ccc(C)c(C)c1)S(=O)(=O)c1ccc2c(c1)CCN2C(=O)CCC(=O)O	-0.7	53.7*	-12.2	-25.8	-53.7
Cc1ccc(C2CC2C(=O)NNC(=S)Nc2cccc(Cl)c2)cc1 (stereo not given)	.	-6.2	71.1*	-8.1	6.2
Cn1c(=O)c2c(nc(NCc3ccc4c(c3)OCO4)n2Cc2ccc(F)cc2)n(C)c1=O	1.2	-44.3	-29.2	-3.4	44.3*
CCOCc1cn(CC(=O)c2ccc([N+](=O)[O-])cc2)c(C)nc1=N	-0.8	-6.3	-7.8	-1.7	6.3
CC1CCCN(c2nc3nonc3nc2N2CCCC(C)C2)C1 (stereo not given)	.	2.0	-3.4	4.6	-2.0
